Compound activity as filed in PubChem BioAssay.
A selection: hits, their analogues and other compounds. The true share with any hit is near 4.3%.
FAS-TE inh: FAS thioesterase domain inhibitors, primary screen, biochemical, fluorescence intensity, uHTS; 0.67% of 360,000 active; inhibition, % at 15 µM; AID 602261, 2012; recombinant FAS-TE, OMFH fluorogenic substrate, fluorescence endpoint; Fatty acid synthase (Homo sapiens), P49327;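 active = compounds whose normalised, plate-corrected inhibition of enzyme fluorescence in the single-dose primary screen is 50% or more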;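 also: 0% = DMSO with enzyme and 100% = substrate without enzyme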
NadD inh: inhibitors of S. aureus NadD, primary screen, biochemical, colorimetric, uHTS | Nicotinate-nucleotide adenylyltransferase NadD (Staphylococcus aureus N315) | purified NadD enzyme, colorimetric absorbance read-out | inhibition, % at 20 µM | 0.78% of 360,000 active | AID 602399, 2012; in the data active = inhibition above about 26%
GRIN3A LBD mod: binders of NR3A ligand-binding domain, primary screen, biophysical, differential scanning fluorimetry, uHTS; Glutamate receptor ionotropic, NMDA 3A (GRIN3A) ligand-binding domain; NR3A LBD differential scanning fluorimetry, Tm shift; 0% = protein alone, 100% = glycine-bound protein; Tm shift relative to glycine control, % at 25 µM; 2.5% of 340,000 active; AID 1259313, 2017;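 active = melting temperature shift of at least 10% of the positive control shift, at one fixed dose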
rCAG binder: binders of r(CAG) RNA repeats, primary screen, biochemical, fluorescence; r(CAG) RNA repeat, TO-PRO-1 dye displacement fluorescence; inhibition, % at 3 µM; 1.3% of 370,000 active; AID 651821, 2012;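 active = inhibition above the plate cutoff, the mean of all test compounds on that plate plus 3 SD, cut at about 35% in these data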;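 also: 0% = DMSO alone and 100% = 100 µM mitoxantrone as full dye displacement; higher means more dye released from RNA so lower well fluorescence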
* = called active by the depositor; . = no result given.

SMILES | FAS-TE inh | NadD inh | GRIN3A LBD mod | rCAG binder
C=C(C)CNC(=S)N=Nc1c(O)[nH]c2ccc([N+](=O)[O-])cc12 | 28 | 1 | 25* | 5
Cc1cnc2cc(Cl)c(Cl)cc2n1 | 0 | -1 | 579* | 1
Cc1ccn2cc(-c3cccc(NC(=O)c4cccs4)c3)nc2c1 | 4 | -2 | 1 | 2
CC(=O)CC[C@H]1CC[C@]2(CCCN(C(=O)c3ccno3)C2)O1 | . | . | . | 1
Cc1cc(NC(=O)c2sc(Nc3cccc(C(F)(F)F)c3)nc2N)no1 | 9 | 5 | 20* | 16
N#C/C(=C/c1ccc(CNC(=O)C(=O)Nc2cc(Cl)cc(Cl)c2)o1)C(=O)NCc1cccnc1 | -2 | 23 | 12* | 3
Cc1cc(NC(=O)c2sc(Nc3ccc(F)c(Cl)c3)nc2N)no1 | 0 | -2 | 23* | 11
CC(C)(C)OC(=O)NCc1cc(F)ccc1/C=C/S(=O)(=O)NC1CCCC1 | . | . | . | 0
N#CC1=C(N)N(c2ccc(F)cc2)C2=C(C1c1ccc(O)cc1)S(=O)(=O)CC2 (centres undefined) | -4 | 8 | -2 | 35*
COc1ccc(-n2c(SCC(=O)Nc3ccccc3C)nc(O)c(Cc3ccccc3)c2=O)cc1 | -4 | 8 | -1 | 17
Cc1ccc(CSc2ccc(S(=O)(=O)N3CCCC3)cn2)cc1 | 40 | -3 | -2 | 4
O=C(NC(Cc1ccccc1)C(=O)Oc1ccc2c(C(F)(F)F)cc(=O)oc2c1)OCc1ccccc1 (centres undefined) | 23 | -2 | 14* | .
COC(=O)[C@]12C[C@H](CC(=O)NCc3cccc(C(F)(F)F)c3)C(=O)N(Cc3ccc(Cl)cc3Cl)C1=C[C@H](C(C)C)O[C@@H]2C1CC1 | . | . | . | 2
Cc1ccc(CNC(=O)C2CC(c3cccc(F)c3)=NO2)cc1 (centres undefined) | -13 | -9 | 3 | -3
COc1cc(NS(=O)(=O)c2ccc(NC(=S)NC(=O)/C=C/c3ccc(OC)c(OC)c3)cc2)ncn1 | 0 | 26 | -4 | 8
O=C(COC(=O)c1ccco1)Nc1nc2c(F)c(F)c(F)cc2s1 | 3 | -1 | -5 | 33
CSc1cccc(NC(=O)C(=O)NCc2ccccc2)c1 | -4 | -1 | -1 | -3
COc1ccc(/C=C2/SC(=S)N(CCCC(=O)Nc3cccc(O)c3)C2=O)cc1 | 15 | 5 | 12* | 17
Cc1c(C(=O)NC(=S)Nc2ccc(NC(=O)c3cccs3)cc2)cccc1[N+](=O)[O-] | 24 | 19 | 11* | 8
Cc1c(O)ccc(/C(Cc2ccc3ccccc3n2)=N\O)c1O | -138 | 4 | -9 | -3
C=CCn1c(N)c(C(=O)Nc2ccc(C)c(C)c2)c2nc3ccccc3nc21 | 12 | -8 | 24* | 7
CC1(C)SC(=S)N(NC(=O)Nc2cccc3ccccc23)C1N(O)C(=O)Nc1ccccc1 (centres undefined) | -106 | 4 | 23* | 18
Cc1cccc(Nc2ccccc2C(=O)O)c1C | -6 | -3 | 14* | 4
CCc1ccc(N=C2NC(=O)/C(=C/c3cc(OC)c(OC)c(OC)c3)S2)cc1 | 7 | 5 | -7 | 23
COC(=O)[C@]12C[C@H](CC(=O)N3CCCC3)C(=O)N(Cc3ccccc3)C1=C[C@H](COCc1ccccc1)O[C@@H]2C | . | . | . | 3
SMILES | FAS-TE inh | NadD inh | GRIN3A LBD mod | rCAG binder
COc1ccc(OC)c(N=c2ssnc2Cl)c1 | -7 | 4 | 9 | 8
COc1cc(NC(=O)COC(=O)Cc2ccc(-c3ccccc3)cc2)cc(OC)c1 | 24 | -7 | 36* | 10
S=C(NNc1ccnc2cc(Cl)ccc12)Nc1ccccc1Cl | 3 | 19 | 20* | 20
O=C(O)CC1(O)C(=O)N(Cc2ccccc2)c2ccccc21 (centres undefined) | -7 | 0 | -2 | 2
O=S1(=O)CCC(NC(=S)NCCNC(=S)NC2CCS(=O)(=O)C2)C1 (centres undefined) | -10 | -1 | 21* | 1
Cc1ccc(C(=O)O)cc1NC(=O)C1=CSCCO1 | -6 | 3 | 21* | 3
Cc1ccc(S(=O)(=O)Nc2ccc(NC(=O)c3c(F)c(F)c(F)c(F)c3F)cc2)cc1 | 22 | -1 | 15* | 13
Cc1nn(-c2ccccc2)nc1C(=O)Nc1ccccc1C(=O)NCC1CC1 | . | . | . | 1
O=C(COc1cccc([N+](=O)[O-])c1)NN1C(=O)c2ccccc2C1=O | 5 | -8 | 546* | 1
COC(=O)C[C@@H]1CC[C@@H]2[C@@H](COc3ccc(NC(=O)Nc4ccccc4)cc3C(=O)N2C)O1 | . | . | . | 4
CCOC(=O)c1ccc2nc(Nc3nc4ccc(F)cc4s3)sc2c1 | -2 | 3 | 28* | 7
COc1cccc(NC(=O)Nc2ccncc2)c1 | -5 | -1 | 1 | 2
Nc1nonc1-n1nnc(C(=O)N/N=C/c2ccc(OCc3ccccc3F)cc2)c1CNc1ccccc1 | 8 | 22 | 34* | 5
CC(=O)c1ccc(-c2ccc(C(=O)Nc3nc(-c4ccccn4)cs3)o2)cc1 | 3 | 21 | 11* | 16
O=C(CN1CCCC1)NC12CC3CC(CC(C3)C1)C2 | -10 | -2 | 10* | -2
CC(=O)Nc1nc(-c2ccc3c(c2)CCN3S(C)(=O)=O)cs1 | -2 | 0 | -5 | 8
CC(CCN1CCC(C(O)(c2ccccc2)c2ccccc2)CC1)Oc1ccc(F)cc1 (centres undefined) | . | . | . | -1
COc1ccc(CCNC(=O)c2cc(S(=O)(=O)N3CCCCC3)ccc2Cl)cc1 | 5 | 1 | 15* | -4
Cc1ccc(NC(=O)c2ccccc2OCC(=O)c2ccccc2)cc1 | 26 | -7 | 10* | 5
O=C(Nc1cccc(Cl)c1)Nc1ccc2c(c1)OCO2 | 9 | -3 | 33* | 15
COc1ccc(N=Nc2ccc(O)c3ncccc23)cc1 | 0 | 40* | -2 | 6
N#C/C(=C\c1c[nH]c2ccc(Br)cc12)c1ccccn1 | 0 | 2 | 22* | 28
Cc1ccc(S(=O)(=O)N2CCN(CCc3ccncc3)CC2)cc1 | -3 | 3 | 11* | -1
O=C(Nc1ccc(N=Nc2ccccc2)cc1)c1ccccc1Cl | 10 | -5 | 15* | 2
O=C(CSc1nc2ccccc2s1)N1c2ccccc2Sc2ccccc21 | 27 | 1 | 4 | 6
SMILES | FAS-TE inh | NadD inh | GRIN3A LBD mod | rCAG binder
CCOc1c(C#N)c(C#N)c2nc(C)cc(C)n12 | 2 | -4 | 14* | -7
COc1cccc(/C=N/Nc2cc(Cl)nc(C)n2)c1O | -3 | -1 | -1 | -1
O=C(NC(=S)Nc1ccccc1O)c1ccc(-c2ccc(Cl)cc2)o1 | 12 | -2 | 29* | 34
COc1ccc(-c2ncccc2OC(=O)C23CC4CC(CC(C4)C2)C3)cc1 | 20 | 1 | 16* | -7
COc1ccc(-n2c(SCC(=O)NN=Cc3c(O)ccc4ccccc34)nnc2-c2ccc(C(C)(C)C)cc2)cc1 | . | . | . | 17
Cc1ccc(NC2Sc3ccccc3NC2=O)cc1 (centres undefined) | 6 | 1 | 13* | 7
Cc1cccc(C)c1NC(=O)CSc1nnc(-c2ccco2)c(-c2ccco2)n1 | -5 | 32* | -14 | .
O=C(CC(Nc1ccccc1)C(=O)O)c1ccccc1 (centres undefined) | -9 | -1 | 36* | 3
O=C(OC12CCCN(C1)/C(=C/c1ccccc1)C2)c1ccc(F)cc1 (centres undefined) | . | . | . | 8
